Holding throughout (experiment): PBM; 200 nM protein, PBS
What all share (conditions): dsDNA, one strand shown

Test [1] deals with SHOX (Homo sapiens, UniProt O15266 103-189).
Test [2] addresses MSX2 (Homo sapiens, UniProt P35548 130-214, R199I).
Test [3] concerns the target SHOX (Homo sapiens, UniProt O15266 103-189, R173C).
Test [4] has as its target MSX2 (Homo sapiens, UniProt P35548 130-214).
The target in test [5] is MSX2 (Homo sapiens, UniProt P35548 130-214, F161Y).
Test [6] has as its target ALX4 (Homo sapiens, UniProt Q9H161 200-286).
The target in test [7] is ALX4 (Homo sapiens, UniProt Q9H161 200-286, Q225E).
Chain of ALX4 (Homo sapiens, UniProt Q9H161 200-286, Q225E) (Q9H161 200-286 Q225E): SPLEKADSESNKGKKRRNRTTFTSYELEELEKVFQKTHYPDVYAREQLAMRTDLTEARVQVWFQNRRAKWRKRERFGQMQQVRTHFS
Test [8] addresses ALX1 (Homo sapiens, UniProt Q15699 118-204, L144V).
The target in test [9] is ALX1 (Homo sapiens, UniProt Q15699 118-204, L144R).
Chain of ALX1 (Homo sapiens, UniProt Q15699 118-204, L144R) (Q15699 118-204 L144R): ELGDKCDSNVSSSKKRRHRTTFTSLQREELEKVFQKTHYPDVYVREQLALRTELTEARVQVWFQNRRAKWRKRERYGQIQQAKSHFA
The target in test [10] is ALX1 (Homo sapiens, UniProt Q15699 118-204).
Chain of ALX1 (Homo sapiens, UniProt Q15699 118-204) (Q15699 118-204): as the sequence (Q15699 118-204 L144R) above, with R27L counted along it
The next test deals with HOXB9 (Homo sapiens, UniProt P17482 171-250).
Chain of HOXB9 (P17482 171-250): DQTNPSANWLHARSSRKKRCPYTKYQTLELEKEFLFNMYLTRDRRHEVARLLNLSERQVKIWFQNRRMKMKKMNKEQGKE
The target in test [11] is T1, PAX4 (Homo sapiens, UniProt O43316 9-242, R200K).
T1 sequence: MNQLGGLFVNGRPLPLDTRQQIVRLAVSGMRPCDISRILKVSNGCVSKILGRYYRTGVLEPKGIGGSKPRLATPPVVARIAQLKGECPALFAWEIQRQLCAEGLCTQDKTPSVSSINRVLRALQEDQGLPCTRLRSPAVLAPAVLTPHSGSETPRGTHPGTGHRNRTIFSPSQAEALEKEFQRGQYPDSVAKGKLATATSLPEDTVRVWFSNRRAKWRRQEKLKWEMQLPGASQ

The target in test [12] is T2, PAX4 (Homo sapiens, UniProt O43316 9-242).
T2 sequence: T1 sequence with K192R

Test [13] concerns the target T3, PAX4 (Homo sapiens, UniProt O43316 9-242, R200Q).
T3 sequence: T1 sequence with K192Q

The target in test [14] is T4, PAX4 (Homo sapiens, UniProt O43316 9-242, F177V).
T4 sequence: T1 sequence with F169V, K192R

The target of test [15] is T5, PAX4 (Homo sapiens, UniProt O43316 9-242, F177Y).
T5 sequence: T1 sequence with F169Y, K192R

For test [16], the target named is HESX1 (Homo sapiens, UniProt Q9UBX0 95-180, R109Q).
Chain of HESX1 (Homo sapiens, UniProt Q9UBX0 95-180, R109Q) (Q9UBX0 95-180 R109Q): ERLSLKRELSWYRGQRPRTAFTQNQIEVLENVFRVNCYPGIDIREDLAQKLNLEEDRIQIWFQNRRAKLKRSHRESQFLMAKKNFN
Test [17] concerns the target HESX1 (Homo sapiens, UniProt Q9UBX0 95-180, F115L).
Test [18] concerns the target T6, PAX4 (Homo sapiens, UniProt O43316 9-242, R227W).
T6 sequence: T1 sequence with K192R, R219W

Test [19] deals with ALX3 (Homo sapiens, UniProt O95076 139-225, N203Q).
Chain of ALX3 (Homo sapiens, UniProt O95076 139-225, N203Q) (O95076 139-225 N203Q): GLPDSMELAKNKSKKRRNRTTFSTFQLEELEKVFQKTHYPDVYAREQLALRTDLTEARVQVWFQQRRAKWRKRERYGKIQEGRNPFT
The target in test [20] is ALX3 (Homo sapiens, UniProt O95076 139-225).
Chain of ALX3 (Homo sapiens, UniProt O95076 139-225) (O95076 139-225): as the sequence (O95076 139-225 N203Q) above, with Q65N counted along it
Test [21] has as its target ALX3 (Homo sapiens, UniProt O95076 139-225, L168Q).
For test [22], the target named is ALX3 (Homo sapiens, UniProt O95076 139-225, L168V).
Chain of ALX3 (Homo sapiens, UniProt O95076 139-225, L168V) (O95076 139-225 L168V): as the sequence (O95076 139-225 N203Q) above, with L30V, Q65N counted along it
For test [23], the target named is ALX3 (Homo sapiens, UniProt O95076 139-225, N203S).
Chain of ALX3 (Homo sapiens, UniProt O95076 139-225, N203S) (O95076 139-225 N203S): as the sequence (O95076 139-225 N203Q) above, with Q65S counted along it
Test [24] concerns the target PRRX1 (Homo sapiens, UniProt P54821 80-166, F113S).
For test [25], the target named is PRRX1 (Homo sapiens, UniProt P54821 80-166).
Chain of PRRX1 (Homo sapiens, UniProt P54821 80-166) (P54821 80-166): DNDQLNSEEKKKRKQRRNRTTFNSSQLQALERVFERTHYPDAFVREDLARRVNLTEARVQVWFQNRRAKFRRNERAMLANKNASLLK

Positions count from the first letter of the chain named.

Chain of SHOX (Homo sapiens, UniProt O15266 103-189) (O15266 103-189): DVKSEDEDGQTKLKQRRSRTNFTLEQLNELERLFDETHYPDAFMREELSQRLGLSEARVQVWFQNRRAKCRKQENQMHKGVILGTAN
Chain of MSX2 (Homo sapiens, UniProt P35548 130-214, F161Y) (P35548 130-214 F161Y): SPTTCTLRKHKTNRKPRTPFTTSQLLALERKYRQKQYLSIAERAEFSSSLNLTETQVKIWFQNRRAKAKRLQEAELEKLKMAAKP
Chain of SHOX (Homo sapiens, UniProt O15266 103-189, R173C) (O15266 103-189 R173C): as the sequence (O15266 103-189) above, with R71C counted along it
Chain of MSX2 (Homo sapiens, UniProt P35548 130-214, R199I) (P35548 130-214 R199I): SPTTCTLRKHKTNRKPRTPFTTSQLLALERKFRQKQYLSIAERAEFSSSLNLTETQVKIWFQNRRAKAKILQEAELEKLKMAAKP
Chain of MSX2 (Homo sapiens, UniProt P35548 130-214) (P35548 130-214): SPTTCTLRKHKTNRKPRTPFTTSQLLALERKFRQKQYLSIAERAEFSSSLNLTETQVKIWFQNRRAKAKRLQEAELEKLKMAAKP
Chain of ALX1 (Homo sapiens, UniProt Q15699 118-204, L144V) (Q15699 118-204 L144V): as the sequence (Q15699 118-204 L144R) above, with R27V counted along it
Chain of PRRX1 (Homo sapiens, UniProt P54821 80-166, F113S) (P54821 80-166 F113S): as the sequence (P54821 80-166) above, with F34S counted along it
Chain of ALX3 (Homo sapiens, UniProt O95076 139-225, L168Q) (O95076 139-225 L168Q): as the sequence (O95076 139-225 N203Q) above, with L30Q, Q65N counted along it
Chain of ALX4 (Homo sapiens, UniProt Q9H161 200-286) (Q9H161 200-286): as the sequence (Q9H161 200-286 Q225E) above, with E26Q counted along it
Chain of HESX1 (Homo sapiens, UniProt Q9UBX0 95-180, F115L) (Q9UBX0 95-180 F115L): as the sequence (Q9UBX0 95-180 R109Q) above, with Q15R, F21L counted along it

In the case of GCGCCAGC, the binding signal with SHOX [1] is 7.13 upbm affinity estimate (log intensity, higher = more binding, comparable within an allelic series); in the test with MSX2 [2] it was 9.22 upbm affinity estimate (log intensity, higher = more binding, comparable within an allelic series); with SHOX [3], 6.97 upbm affinity estimate (log intensity, higher = more binding, comparable within an allelic series); with MSX2 [4] it was 9.48 upbm affinity estimate (log intensity, higher = more binding, comparable within an allelic series); with MSX2 [5], 9.39 upbm affinity estimate (log intensity, higher = more binding, comparable within an allelic series).

With AGCTCCAG, the binding signal with SHOX [1] is 7.12 upbm affinity estimate (log intensity, higher = more binding, comparable within an allelic series); with ALX4 [6] it was 7.91 upbm affinity estimate (log intensity, higher = more binding, comparable within an allelic series); in the test with ALX4 [7] it was 8.27 upbm affinity estimate (log intensity, higher = more binding, comparable within an allelic series); with ALX1 [8], 6.26 upbm affinity estimate (log intensity, higher = more binding, comparable within an allelic series); with SHOX [3] it was 7.22 upbm affinity estimate (log intensity, higher = more binding, comparable within an allelic series); with ALX1 [9] it was 6.27 upbm affinity estimate (log intensity, higher = more binding, comparable within an allelic series). For the same sequence, the binding signal in the test with ALX1 [10] is 6.1 upbm affinity estimate (log intensity, higher = more binding, comparable within an allelic series).

With GATATGTA, the binding signal was 8.18 upbm affinity estimate (log intensity, higher = more binding, comparable within an allelic series) with SHOX [1]; 9.76 upbm affinity estimate (log intensity, higher = more binding, comparable within an allelic series) with HOXB9; 7.81 upbm affinity estimate (log intensity, higher = more binding, comparable within an allelic series) in the test with SHOX [3].

Consider AATTAGAC, for which the binding signal is 11.4 upbm affinity estimate (log intensity, higher = more binding, comparable within an allelic series) with SHOX [1]; 11.7 upbm affinity estimate (log intensity, higher = more binding, comparable within an allelic series) with PAX4 [11]; 12.2 upbm affinity estimate (log intensity, higher = more binding, comparable within an allelic series) in the test with PAX4 [12]; 12 upbm affinity estimate (log intensity, higher = more binding, comparable within an allelic series) with PAX4 [13]; 9.23 upbm affinity estimate (log intensity, higher = more binding, comparable within an allelic series) in the test with SHOX [3]; 10.6 upbm affinity estimate (log intensity, higher = more binding, comparable within an allelic series) with PAX4 [14]. In addition, the binding signal is 11 upbm affinity estimate (log intensity, higher = more binding, comparable within an allelic series) with PAX4 [15]; 8.68 upbm affinity estimate (log intensity, higher = more binding, comparable within an allelic series) with HESX1 [16]; 7.81 upbm affinity estimate (log intensity, higher = more binding, comparable within an allelic series) with HESX1 [17]; 11 upbm affinity estimate (log intensity, higher = more binding, comparable within an allelic series) with PAX4 [18].

With CGGGGGGC, the binding signal in the test with SHOX [1] is 7.33 upbm affinity estimate (log intensity, higher = more binding, comparable within an allelic series); in the test with PAX4 [11] it was 9.22 upbm affinity estimate (log intensity, higher = more binding, comparable within an allelic series); in the test with PAX4 [12], 9.41 upbm affinity estimate (log intensity, higher = more binding, comparable within an allelic series); in the test with MSX2 [2], 9.61 upbm affinity estimate (log intensity, higher = more binding, comparable within an allelic series); in the test with PAX4 [13], 9.12 upbm affinity estimate (log intensity, higher = more binding, comparable within an allelic series); with SHOX [3], 7 upbm affinity estimate (log intensity, higher = more binding, comparable within an allelic series). Moreover, the binding signal with PAX4 [14] was 8.99 upbm affinity estimate (log intensity, higher = more binding, comparable within an allelic series); in the test with MSX2 [4] it was 9.76 upbm affinity estimate (log intensity, higher = more binding, comparable within an allelic series); with PAX4 [15], 9.11 upbm affinity estimate (log intensity, higher = more binding, comparable within an allelic series); in the test with MSX2 [5] it was 9.77 upbm affinity estimate (log intensity, higher = more binding, comparable within an allelic series); with PAX4 [18], 9.12 upbm affinity estimate (log intensity, higher = more binding, comparable within an allelic series).

For the sequence GGGAACCC, the binding signal in the test with SHOX [1] is 7.2 upbm affinity estimate (log intensity, higher = more binding, comparable within an allelic series); in the test with PAX4 [11], 9.42 upbm affinity estimate (log intensity, higher = more binding, comparable within an allelic series); in the test with PAX4 [12], 9.42 upbm affinity estimate (log intensity, higher = more binding, comparable within an allelic series); in the test with PAX4 [13], 9.62 upbm affinity estimate (log intensity, higher = more binding, comparable within an allelic series); in the test with SHOX [3], 7.06 upbm affinity estimate (log intensity, higher = more binding, comparable within an allelic series); in the test with PAX4 [14], 9.39 upbm affinity estimate (log intensity, higher = more binding, comparable within an allelic series). Moreover, the binding signal was 9.36 upbm affinity estimate (log intensity, higher = more binding, comparable within an allelic series) in the test with PAX4 [15] and 9.48 upbm affinity estimate (log intensity, higher = more binding, comparable within an allelic series) with PAX4 [18].

In the case of ACAAATTA, the binding signal in the test with SHOX [1] was 11.4 upbm affinity estimate (log intensity, higher = more binding, comparable within an allelic series); with PAX4 [11], 11.7 upbm affinity estimate (log intensity, higher = more binding, comparable within an allelic series); with PAX4 [12] it was 12.3 upbm affinity estimate (log intensity, higher = more binding, comparable within an allelic series); with MSX2 [2], 12 upbm affinity estimate (log intensity, higher = more binding, comparable within an allelic series); with ALX1 [8], 11.3 upbm affinity estimate (log intensity, higher = more binding, comparable within an allelic series); in the test with ALX3 [19], 8.4 upbm affinity estimate (log intensity, higher = more binding, comparable within an allelic series). Moreover, the binding signal in the test with PAX4 [13] was 12.2 upbm affinity estimate (log intensity, higher = more binding, comparable within an allelic series); in the test with SHOX [3] it was 9.08 upbm affinity estimate (log intensity, higher = more binding, comparable within an allelic series); in the test with ALX1 [9] it was 10.9 upbm affinity estimate (log intensity, higher = more binding, comparable within an allelic series); with PAX4 [14], 10.5 upbm affinity estimate (log intensity, higher = more binding, comparable within an allelic series); with MSX2 [4], 13.3 upbm affinity estimate (log intensity, higher = more binding, comparable within an allelic series); with ALX3 [20], 12.2 upbm affinity estimate (log intensity, higher = more binding, comparable within an allelic series). Also, the binding signal in the test with PAX4 [15] was 11 upbm affinity estimate (log intensity, higher = more binding, comparable within an allelic series); with ALX3 [21] it was 10.1 upbm affinity estimate (log intensity, higher = more binding, comparable within an allelic series); with ALX3 [22], 9.54 upbm affinity estimate (log intensity, higher = more binding, comparable within an allelic series); in the test with MSX2 [5] it was 12.9 upbm affinity estimate (log intensity, higher = more binding, comparable within an allelic series); with PAX4 [18], 11 upbm affinity estimate (log intensity, higher = more binding, comparable within an allelic series); in the test with ALX1 [10] it was 12 upbm affinity estimate (log intensity, higher = more binding, comparable within an allelic series). Besides, the binding signal in the test with ALX3 [23] was 8.51 upbm affinity estimate (log intensity, higher = more binding, comparable within an allelic series).

Take AATAATAC: the binding signal was 9.32 upbm affinity estimate (log intensity, higher = more binding, comparable within an allelic series) in the test with SHOX [1]; 10.6 upbm affinity estimate (log intensity, higher = more binding, comparable within an allelic series) with PRRX1 [24]; 10.3 upbm affinity estimate (log intensity, higher = more binding, comparable within an allelic series) with ALX3 [20]; 12.3 upbm affinity estimate (log intensity, higher = more binding, comparable within an allelic series) with PRRX1 [25].

The values are drawn from publication PMC11006913.
